About 83,000 compounds went through this panel and 20% of them were active in at least one assay; those are over-represented in the sample as a whole.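 Cell lines were cultured in 96-well plates, exposed to a single compound concentration, and assessed for percent growth 48 hours later.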 A number with no mark means an inactive call. Calls of active or inactive are those of the source. Rule for the calls: active = growth percent below 10; inactive = the rest.
Experiments:
Test in all cases: NCI-60 one-dose screen, 48 h (100 = growth as untreated, 0 = no growth, -100 = all killed)
Conditions in all cases: 10 µM unless noted
[1] = tested on: NCI-H23 lung
[2] = tested on: NCI-H226 lung
[3] = tested on: NCI-H322M lung
[4] = tested on: HOP-62 NSCLC
[5] = tested on: NCI-H460 lung
[6] = tested on: HOP-92 NSCLC
[7] = tested on: NCI-H522 lung
[8] = tested on: A549/ATCC NSCLC
[9] = tested on: 786-0 renal
[10] = tested on: COLO 205 colon

SMILES	growth [1]	growth [2]	growth [3]	growth [4]	growth [5]	growth [6]	growth [7]	growth [8]	growth [9]	growth [10]
O=C(CCl)N(c1ccccc1)c1ccccc1	98.1%	102%	95%	105%	111%	78.5%	-29.7% (active)	103%	108%	111%
CC(C)(C)CC(C)(C)c1ccc(OCCOCCSC(=N)N)cc1	30.8%	92.4%	67.9%	96.1%	23.4%	37%	-3.81% (active)	68.8%	-36% (active)	-80.6% (active)
COc1ccc(NC(=O)/C(=C/N2C(=O)/C(=C/c3ccc(OC)c(OC)c3)NC2=S)C(C)=O)cc1	64.5%	83.1%	71.1%	58.4%	65.6%	3.15% (active)	46.8%	63.8%	99.2%	107%
Oc1ccc2c(c1)CCc1ccccc1-2	108%	93.5%	110%	83.3%	106%	97.4%	100%	98.1%	88.1%	106%
Cc1nc(Sc2nc3ccc([N+](=O)[O-])cc3s2)sc1C	-3.96% (active)	2.43% (active)	89.2%	72.2%	11.7%	1.28% (active)	-48.1% (active)	55.9%	19.6%	27.1%
O=C(NNc1ccccc1)OCc1ccccc1	103%	97.7%	67.6%	100%	79.5%	82%	82.1%	70.7%	78.2%	97.6%
Cc1cccc2c(N)c3ccccc3nc12	-39.6% (active)	-9.22% (active)	-2.56% (active)	-7.52% (active)	-17.4% (active)	-20.4% (active)	-36% (active)	-68.6% (active)	-9.45% (active)	-48.2% (active)
NC(=Nc1nc(-c2ccccn2)cc2ccccc12)c1ccccn1	-90.1% (active)	21.4%	21.6%	8.21% (active)	1.13% (active)	-2.84% (active)	36.3%	-54.2% (active)	3.78% (active)	6.29% (active)
CN(C)CC(C)(CN(C)C)C(=O)/C=C/c1c(Cl)cccc1Cl	45.9%	11.1%	70.6%	94.6%	57.9%	40.1%	-80.9% (active)	80.6%	-44% (active)	101%
CCCCCCCCC(=O)OCCCC(CCC(CCC1CCCO1)OC(=O)CCCCCCCC)OC(=O)CCCCCCCC (stereo not drawn)	104%	104%	102%	95.6%	111%	99%	70.8%	104%	97%	111%
COc1cc(/C=C2\SC(=S)N(/C=C/c3nc4ccccc4[nH]c3=O)C2=O)cc(OC)c1OC	69.7%	76.6%	89.1%	65.8%	92.1%	53.3%	60.3%	67.5%	76.6%	101%
CCN1/C(=C/C(C)=C/c2sc3ccc4ccccc4c3[n+]2CC)Sc2ccc3ccccc3c21	-65.5% (active)	-82.4% (active)	-97.8% (active)	-65.2% (active)	-90.5% (active)	-89.1% (active)	-77.3% (active)	-76.8% (active)	-88.5% (active)	-83.6% (active)
CC(=O)c1c(O)c(C)c(O)c2c1OC1=CC(=O)C(C(C)=O)C(=O)C12C (stereo not drawn)	79.1%	88.6%	60.3%	74.3%	89.1%	-0.143% (active)	71.7%	–	69.9%	–
CCOC(=O)/C(=C\c1ccc2ccccc2c1)P(=O)(OCC)OCC	41.1%	55.7%	70%	40.6%	20%	40.7%	-31.7% (active)	55.8%	11.6%	42.2%

— PubChem BioAssay (NCI)
